Results with a measured potency or affinity are listed apart.

Chain of Protein translocase subunit SecA (Escherichia coli (strain K12)) (P10408 whole entry): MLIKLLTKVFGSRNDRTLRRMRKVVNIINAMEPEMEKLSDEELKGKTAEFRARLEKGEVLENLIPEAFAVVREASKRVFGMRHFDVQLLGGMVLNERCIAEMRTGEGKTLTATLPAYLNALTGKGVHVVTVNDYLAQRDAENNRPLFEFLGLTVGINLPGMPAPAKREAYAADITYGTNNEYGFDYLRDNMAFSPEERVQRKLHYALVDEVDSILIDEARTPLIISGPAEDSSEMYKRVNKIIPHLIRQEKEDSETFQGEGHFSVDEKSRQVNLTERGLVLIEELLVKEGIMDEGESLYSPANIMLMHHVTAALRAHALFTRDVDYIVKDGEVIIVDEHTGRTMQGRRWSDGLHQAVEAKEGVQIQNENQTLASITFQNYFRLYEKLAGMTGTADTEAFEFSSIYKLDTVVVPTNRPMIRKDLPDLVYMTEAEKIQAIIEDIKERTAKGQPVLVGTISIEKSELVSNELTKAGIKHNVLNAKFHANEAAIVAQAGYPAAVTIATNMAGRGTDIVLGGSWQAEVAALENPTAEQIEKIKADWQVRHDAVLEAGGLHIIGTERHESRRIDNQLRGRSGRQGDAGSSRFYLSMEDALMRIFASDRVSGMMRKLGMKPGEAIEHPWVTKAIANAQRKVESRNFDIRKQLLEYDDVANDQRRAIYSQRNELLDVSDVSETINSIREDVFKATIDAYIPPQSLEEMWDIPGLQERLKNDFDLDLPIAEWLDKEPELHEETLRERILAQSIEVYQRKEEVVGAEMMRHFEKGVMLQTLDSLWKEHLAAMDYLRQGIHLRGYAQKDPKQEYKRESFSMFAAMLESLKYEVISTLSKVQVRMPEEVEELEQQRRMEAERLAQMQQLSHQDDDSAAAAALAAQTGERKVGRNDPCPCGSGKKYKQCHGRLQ

One assay concerns the target Protein translocase subunit SecA (Escherichia coli (strain K12)) (UniProt P10408). The experiment in a line: Assay to Identify E. coli SecA ATPase Inhibitors. The assay is classed as functional. Details: scale not given: direction of the effect not stated beside the values. Conditions: 30 µM.
In the case of `CC(=O)N1CCCN(Cc2csc(-c3ncccn3)n2)CC1`, the Percent Effect was -0.976%.

In the case of `O=C(NCCc1ccn(-c2ccccc2)n1)N1CCC1`, the Percent Effect is -2.79%.

`O=C(NC1CC1)[C@H]1C[C@@H]2CCN(CCc3ccccc3)C[C@H]2O1`: the Percent Effect is 2.18%.

For the molecule `CC1c2ncc(CN3CCN(C)CC3)n2CCN1CC1CC1` (stereo not drawn), the Percent Effect was -1.8%.

`O=S(=O)(c1cccs1)N1CC[C@H](O)[C@@H]1Cc1ccncc1`: the Percent Effect is -3.12%.

With `COCc1nc2cc(NCc3ccncc3)ccc2o1`, the Percent Effect stood at 6.12%.

As for `CCn1cc(CN(C)C(=O)c2cccc(CCC(C)(C)O)c2)cn1`, the Percent Effect is -5.71%.

For the molecule `COCCCNC(=O)CCn1nc(C)c2ccccc21`, the Percent Effect is -3.61%.

For `CCc1nc(CN2CCCC(NCc3ccc(C(N)=O)cc3)C2)no1` (stereo not drawn), the Percent Effect is -4.14%.

`CCS(=O)(=O)N1CCO[C@H]2[C@H](OCCCn3cccn3)CC[C@@H]21`: the Percent Effect was -0.913%.

With `Cc1nccn1C1CCCN(C(=O)c2ccc3c(c2)COC3)C1` (stereo not drawn), the Percent Effect was -0.738%.

For the molecule `Cc1cc(C)n(-c2ccc(CNCc3ccc(OC(C)C)cc3)cn2)n1`, the Percent Effect was -0.648%.

For the molecule `CCc1nc(C2CCCN2Cc2nc3ccccc3o2)no1` (stereo not drawn), the Percent Effect was -0.183%.

`CC(C)N1CCC(Cc2cc(-c3ccccc3C(=O)O)ncn2)CC1`: the Percent Effect was -1.66%.

On to `CC(=O)c1cccc(OCCCC(=O)NCC2CCCN2C)c1` (stereo not drawn), for which the Percent Effect is -3.97%.

Regarding `CN1C(=O)C[C@@H]2[C@@H]1CCN2C(=O)c1ccc[nH]1`, the Percent Effect was -5.79%.

`Cc1cc(C)n(-c2cncc(N3CCN(C(=O)C(C)(C)C)CC3)n2)n1`: the Percent Effect was -5.22%.

Take `C1CCCN(c2nc(C3CC3)ns2)CC1`: the Percent Effect was -7.97%.

As for `Cn1cnnc1S(=O)(=O)C1CCN(S(=O)(=O)C2CC2)CC1`, the Percent Effect is -2.77%.

As for `O=C(O)c1ccc(S(=O)(=O)Nc2ccc(Cl)c(F)c2)c(F)c1`, the Percent Effect is -2.14%.

On to `c1ccc(OCCN2CCCC(c3noc(C4CC4)n3)C2)cc1` (stereo not drawn), for which the Percent Effect is -8.89%.

`Cn1ccc(C(=O)N2CCN(CCc3ccccc3)CC2)cc1=O`: the Percent Effect is -5.05%.

As for `CN(Cc1cccs1)C(=O)CN1CCCC1Cn1cncn1` (stereo not drawn), the Percent Effect is -1.48%.

Take `CNC(=O)C1(CCCc2ccncc2)CCCN1` (stereo not drawn): the Percent Effect was -0.846%.

For the molecule `c1cn(Cc2nnc(C3CCN(C4CCOCC4)CC3)n2C2CC2)cn1`, the Percent Effect is -3.73%.

Regarding `COC(=O)CCc1c(C)nc2cc(O)nn2c1C`, the Percent Effect was -4.39%.

For `CCN(CC1CCCO1)C(=O)Nc1cc(OC)c(OC)cc1C` (stereo not drawn), the Percent Effect is -8.28%.

In the case of `Cc1noc(C(C)C)c1C(=O)NCC(c1ccsc1)N(C)C` (stereo not drawn), the Percent Effect was -1.69%.

Regarding `O=C(Cc1ccccn1)N1C[C@@H]2CC[C@H](C1)N(Cc1ccccc1)C2=O`, the Percent Effect is -1.67%.

With `COCCn1cc(C(=O)N2CCCC2c2cc(C)no2)ccc1=O` (stereo not drawn), the Percent Effect was -2.03%.

For the molecule `CC(C)c1noc(CCCC(=O)N2CCC(Cc3cccnc3)CC2)n1`, the Percent Effect was determined as 1.54%.

As for `Cc1nn(-c2ccccc2)c2c1C(c1ccc(C(=O)O)cc1)CC(=O)N2` (stereo not drawn), the Percent Effect is -4.78%.

For `CC(OCC1CC1)C(=O)N1CCCN(c2ncccc2C#N)CC1` (stereo not drawn), the Percent Effect is -5.69%.

Take `CCN(Cc1ccc2c(c1)OCCO2)S(=O)(=O)N(C)C(C)C`: the Percent Effect was -5.7%.

For the molecule `CC(C)N(C)C(=O)C1=NOC2(CCN(C(=O)c3ccncc3)C2)C1` (stereo not drawn), the Percent Effect was -3.37%.

`CN1CCCC1c1cccc(Cc2ccccc2F)n1` (stereo not drawn): the Percent Effect was -3.07%.

Take `Cc1cc(CNc2ccc(C(=O)N3CCCC(C)C3)cc2C)no1` (stereo not drawn): the Percent Effect is -4.07%.

Take `Cn1nc(C#N)c2c1CN(C(=O)c1cccnc1)CCC2`: the Percent Effect is -4.61%.

As for `CCOCCCNC(=O)c1nn(CC)cc1Cl`, the Percent Effect was -0.389%.

The target in a further assay is T1, Ubiquitin-activating enzyme e1, putative (Leishmania donovani (strain BPK282A1)) (UniProt E9BSI1).
T1 sequence (whole entry): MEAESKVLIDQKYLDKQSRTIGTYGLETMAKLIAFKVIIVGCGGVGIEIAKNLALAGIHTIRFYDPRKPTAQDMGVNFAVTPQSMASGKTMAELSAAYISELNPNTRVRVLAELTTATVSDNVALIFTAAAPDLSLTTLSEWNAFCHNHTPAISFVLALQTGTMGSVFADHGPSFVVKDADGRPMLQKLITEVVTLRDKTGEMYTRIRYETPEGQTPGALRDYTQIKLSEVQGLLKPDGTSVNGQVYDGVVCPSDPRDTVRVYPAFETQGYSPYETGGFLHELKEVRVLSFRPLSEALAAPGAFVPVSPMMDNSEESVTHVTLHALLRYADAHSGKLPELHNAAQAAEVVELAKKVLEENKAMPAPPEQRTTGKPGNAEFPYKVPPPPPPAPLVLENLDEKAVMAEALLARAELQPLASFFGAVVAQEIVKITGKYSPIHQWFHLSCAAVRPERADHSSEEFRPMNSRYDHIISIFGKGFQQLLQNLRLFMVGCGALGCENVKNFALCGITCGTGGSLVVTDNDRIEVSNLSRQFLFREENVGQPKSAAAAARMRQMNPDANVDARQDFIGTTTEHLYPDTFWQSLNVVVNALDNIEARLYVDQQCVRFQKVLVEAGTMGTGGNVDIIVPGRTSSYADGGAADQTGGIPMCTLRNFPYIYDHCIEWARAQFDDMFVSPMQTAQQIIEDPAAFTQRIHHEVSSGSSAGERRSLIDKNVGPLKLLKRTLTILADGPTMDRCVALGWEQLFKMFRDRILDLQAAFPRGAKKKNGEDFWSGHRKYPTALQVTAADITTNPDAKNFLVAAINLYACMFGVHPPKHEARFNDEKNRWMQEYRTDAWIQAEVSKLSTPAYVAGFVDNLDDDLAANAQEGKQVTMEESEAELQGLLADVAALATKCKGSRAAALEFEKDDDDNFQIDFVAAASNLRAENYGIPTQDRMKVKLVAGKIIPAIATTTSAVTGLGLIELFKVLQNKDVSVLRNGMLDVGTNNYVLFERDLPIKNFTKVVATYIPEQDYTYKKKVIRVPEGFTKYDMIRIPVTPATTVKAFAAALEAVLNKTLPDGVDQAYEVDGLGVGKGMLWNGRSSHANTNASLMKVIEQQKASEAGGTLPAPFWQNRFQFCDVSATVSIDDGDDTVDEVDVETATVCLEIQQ
In words: Leishmania donovani Ubiquitin Activating Enzyme (LdE1). It counts as functional. Conditions: 30 µM. Also noted: scale not given: direction of the effect not stated beside the values.
On to `CC(=O)N1CCCN(Cc2csc(-c3ncccn3)n2)CC1`, for which the Percent Effect is 13.2%.

Consider `O=C(NCCc1ccn(-c2ccccc2)n1)N1CCC1`, for which the Percent Effect came to 15.6%.

Take `O=C(NC1CC1)[C@H]1C[C@@H]2CCN(CCc3ccccc3)C[C@H]2O1`: the Percent Effect was 10.7%.

For `CC1c2ncc(CN3CCN(C)CC3)n2CCN1CC1CC1` (stereo not drawn), the Percent Effect was determined as 18.7%.

As for `O=S(=O)(c1cccs1)N1CC[C@H](O)[C@@H]1Cc1ccncc1`, the Percent Effect was 13.5%.

With `COCc1nc2cc(NCc3ccncc3)ccc2o1`, the Percent Effect was found to be 54%.

As to `CCn1cc(CN(C)C(=O)c2cccc(CCC(C)(C)O)c2)cn1`, the Percent Effect was 5.33%.

In the case of `COCCCNC(=O)CCn1nc(C)c2ccccc21`, the Percent Effect stood at 6.67%.

Take `CCc1nc(CN2CCCC(NCc3ccc(C(N)=O)cc3)C2)no1` (stereo not drawn): the Percent Effect turned out to be 2.53%.

With `CCS(=O)(=O)N1CCO[C@H]2[C@H](OCCCn3cccn3)CC[C@@H]21`, the Percent Effect was -2.67%.

With `Cc1nccn1C1CCCN(C(=O)c2ccc3c(c2)COC3)C1` (stereo not drawn), the Percent Effect was -2.7%.

Consider `Cc1cc(C)n(-c2ccc(CNCc3ccc(OC(C)C)cc3)cn2)n1`, for which the Percent Effect was 13.2%.

For `CCc1nc(C2CCCN2Cc2nc3ccccc3o2)no1` (stereo not drawn), the Percent Effect came out at 2.6%.

As to `CC(C)N1CCC(Cc2cc(-c3ccccc3C(=O)O)ncn2)CC1`, the Percent Effect worked out at 52.7%.

Consider `CC(=O)c1cccc(OCCCC(=O)NCC2CCCN2C)c1` (stereo not drawn), for which the Percent Effect was 13.2%.

`CN1C(=O)C[C@@H]2[C@@H]1CCN2C(=O)c1ccc[nH]1`: the Percent Effect is -2.74%.

Regarding `Cc1cc(C)n(-c2cncc(N3CCN(C(=O)C(C)(C)C)CC3)n2)n1`, the Percent Effect is 5.41%.

With `C1CCCN(c2nc(C3CC3)ns2)CC1`, the Percent Effect was -5.48%.

Turning to `Cn1cnnc1S(=O)(=O)C1CCN(S(=O)(=O)C2CC2)CC1`, the Percent Effect was -2.74%.

Regarding `O=C(O)c1ccc(S(=O)(=O)Nc2ccc(Cl)c(F)c2)c(F)c1`, the Percent Effect is -2.7%.

In the case of `c1ccc(OCCN2CCCC(c3noc(C4CC4)n3)C2)cc1` (stereo not drawn), the Percent Effect was 0%.

On to `Cn1ccc(C(=O)N2CCN(CCc3ccccc3)CC2)cc1=O`, for which the Percent Effect was determined as 11.4%.

`CN(Cc1cccs1)C(=O)CN1CCCC1Cn1cncn1` (stereo not drawn): the Percent Effect amounted to 10.4%.

As to `CNC(=O)C1(CCCc2ccncc2)CCCN1` (stereo not drawn), the Percent Effect is 12.2%.

Consider `c1cn(Cc2nnc(C3CCN(C4CCOCC4)CC3)n2C2CC2)cn1`, for which the Percent Effect came to 2.67%.

As for `COC(=O)CCc1c(C)nc2cc(O)nn2c1C`, the Percent Effect amounted to 20.8%.

For `CCN(CC1CCCO1)C(=O)Nc1cc(OC)c(OC)cc1C` (stereo not drawn), the Percent Effect was found to be 27.9%.

In the case of `Cc1noc(C(C)C)c1C(=O)NCC(c1ccsc1)N(C)C` (stereo not drawn), the Percent Effect worked out at 15.2%.

`O=C(Cc1ccccn1)N1C[C@@H]2CC[C@H](C1)N(Cc1ccccc1)C2=O`: the Percent Effect came out at 2.7%.

As to `COCCn1cc(C(=O)N2CCCC2c2cc(C)no2)ccc1=O` (stereo not drawn), the Percent Effect worked out at 8.11%.

With `CC(C)c1noc(CCCC(=O)N2CCC(Cc3cccnc3)CC2)n1`, the Percent Effect was -2.53%.

Turning to `Cc1nn(-c2ccccc2)c2c1C(c1ccc(C(=O)O)cc1)CC(=O)N2` (stereo not drawn), the Percent Effect was determined as 10.7%.

For `CC(OCC1CC1)C(=O)N1CCCN(c2ncccc2C#N)CC1` (stereo not drawn), the Percent Effect is 23.7%.

In the case of `CCN(Cc1ccc2c(c1)OCCO2)S(=O)(=O)N(C)C(C)C`, the Percent Effect came out at 7.79%.

Take `CC(C)N(C)C(=O)C1=NOC2(CCN(C(=O)c3ccncc3)C2)C1` (stereo not drawn): the Percent Effect was found to be 2.74%.

As to `CN1CCCC1c1cccc(Cc2ccccc2F)n1` (stereo not drawn), the Percent Effect is -20.3%.

As for `Cc1cc(CNc2ccc(C(=O)N3CCCC(C)C3)cc2C)no1` (stereo not drawn), the Percent Effect was determined as 10.4%.

In the case of `Cn1nc(C#N)c2c1CN(C(=O)c1cccnc1)CCC2`, the Percent Effect turned out to be 2.6%.

With `CCOCCCNC(=O)c1nn(CC)cc1Cl`, the Percent Effect came out at 14.7%.
